Measurements taken from publication PMC9911399, “Two distinct binding modes provide the RNA-binding protein RbFox with extraordinary sequence specificity”.
Numbering of substitutions follows the chain as printed; changes in the protein carry UniProt numbers. Whole data set: some 16,000 sequences, median “ka relative to ugcaugu” near 0.0091, cut for the highest 2% near 0.032. This is one part of a sample in which the highest values are shown more often than they occur.

T1: RBFOX1 RRM (Homo sapiens, UniProt Q9NWB1 109-208)
T1 sequence: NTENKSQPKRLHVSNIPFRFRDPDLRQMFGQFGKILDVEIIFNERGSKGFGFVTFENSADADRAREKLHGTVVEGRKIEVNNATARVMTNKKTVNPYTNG

B1: UCUCUCC (DNA:RNA)
RNA: GGGAGACCGGAAUUCAGAUUGUCCUCUCUCCUUAAAUCCCGUCGUAGCCACCA
DNA 1: CAATCTGAATTCCGGTCTCCC
DNA 2: TGGTGGCTACGACGGGATT
B2: GACACAG (DNA:RNA)
RNA: GGGAGACCGGAAUUCAGAUUGUCCGACACAGUUAAAUCCCGUCGUAGCCACCA
DNA 1: CAATCTGAATTCCGGTCTCCC
DNA 2: TGGTGGCTACGACGGGATT
B3: UCUUGGG (DNA:RNA)
RNA: B1 RNA with C28U, U29G, C30G, C31G
DNA 1: CAATCTGAATTCCGGTCTCCC
DNA 2: TGGTGGCTACGACGGGATT
B4: UCCGCCC (DNA:RNA)
RNA: B1 RNA with U27C, C28G, U29C
DNA 1: CAATCTGAATTCCGGTCTCCC
DNA 2: TGGTGGCTACGACGGGATT
B5: CCGCAGG (DNA:RNA)
RNA: B1 RNA with U25C, U27G, U29A, C30G, C31G
DNA 1: CAATCTGAATTCCGGTCTCCC
DNA 2: TGGTGGCTACGACGGGATT
B6: UGCUACU (DNA:RNA)
RNA: B1 RNA with C26G, U27C, C28U, U29A, C31U
DNA 1: CAATCTGAATTCCGGTCTCCC
DNA 2: TGGTGGCTACGACGGGATT
B7: GGCACCG (DNA:RNA)
RNA: B2 RNA with A26G, A30C
DNA 1: CAATCTGAATTCCGGTCTCCC
DNA 2: TGGTGGCTACGACGGGATT
B8: GGCCACG (DNA:RNA)
RNA: B2 RNA with A26G, A28C, C29A, A30C
DNA 1: CAATCTGAATTCCGGTCTCCC
DNA 2: TGGTGGCTACGACGGGATT
B9: CGGCACG (DNA:RNA)
RNA: B1 RNA with U25C, C26G, U27G, U29A, C31G
DNA 1: CAATCTGAATTCCGGTCTCCC
DNA 2: TGGTGGCTACGACGGGATT
B10: UGGGCGG (DNA:RNA)
RNA: B2 RNA with G25U, A26G, C27G, A28G, A30G
DNA 1: CAATCTGAATTCCGGTCTCCC
DNA 2: TGGTGGCTACGACGGGATT
B11: UGGCGGU (DNA:RNA)
RNA: B1 RNA with C26G, U27G, U29G, C30G, C31U
DNA 1: CAATCTGAATTCCGGTCTCCC
DNA 2: TGGTGGCTACGACGGGATT
B12: CUGGCGC (DNA:RNA)
RNA: B2 RNA with G25C, A26U, C27G, A28G, A30G, G31C
DNA 1: CAATCTGAATTCCGGTCTCCC
DNA 2: TGGTGGCTACGACGGGATT
B13: UGGGCGC (DNA:RNA)
RNA: B1 RNA with C26G, U27G, C28G, U29C, C30G
DNA 1: CAATCTGAATTCCGGTCTCCC
DNA 2: TGGTGGCTACGACGGGATT
B14: CUGGCGG (DNA:RNA)
RNA: B2 RNA with G25C, A26U, C27G, A28G, A30G
DNA 1: CAATCTGAATTCCGGTCTCCC
DNA 2: TGGTGGCTACGACGGGATT
B15: UGGCGCU (DNA:RNA)
RNA: B1 RNA with C26G, U27G, U29G, C31U
DNA 1: CAATCTGAATTCCGGTCTCCC
DNA 2: TGGTGGCTACGACGGGATT
B16: CAGCUCC (DNA:RNA)
RNA: B1 RNA with U25C, C26A, U27G
DNA 1: CAATCTGAATTCCGGTCTCCC
DNA 2: TGGTGGCTACGACGGGATT
B17: AGACUGC (DNA:RNA)
RNA: B1 RNA with U25A, C26G, U27A, C30G
DNA 1: CAATCTGAATTCCGGTCTCCC
DNA 2: TGGTGGCTACGACGGGATT
B18: AGGGAGG (DNA:RNA)
RNA: B2 RNA with G25A, A26G, C27G, A28G, C29A, A30G
DNA 1: CAATCTGAATTCCGGTCTCCC
DNA 2: TGGTGGCTACGACGGGATT
B19: AAGUGUC (DNA:RNA)
RNA: B2 RNA with G25A, C27G, A28U, C29G, A30U, G31C
DNA 1: CAATCTGAATTCCGGTCTCCC
DNA 2: TGGTGGCTACGACGGGATT
B20: UGAGCAU (DNA:RNA)
RNA: B2 RNA with G25U, A26G, C27A, A28G, G31U
DNA 1: CAATCTGAATTCCGGTCTCCC
DNA 2: TGGTGGCTACGACGGGATT
B21: UCAUGUU (DNA:RNA)
RNA: B1 RNA with U27A, C28U, U29G, C30U, C31U
DNA 1: CAATCTGAATTCCGGTCTCCC
DNA 2: TGGTGGCTACGACGGGATT
B22: GCUGUUA (DNA:RNA)
RNA: B1 RNA with U25G, C28G, C30U, C31A
DNA 1: CAATCTGAATTCCGGTCTCCC
DNA 2: TGGTGGCTACGACGGGATT
B23: GGCGCCG (DNA:RNA)
RNA: B2 RNA with A26G, A28G, A30C
DNA 1: CAATCTGAATTCCGGTCTCCC
DNA 2: TGGTGGCTACGACGGGATT
B24: CGGAUAG (DNA:RNA)
RNA: B2 RNA with G25C, A26G, C27G, C29U
DNA 1: CAATCTGAATTCCGGTCTCCC
DNA 2: TGGTGGCTACGACGGGATT
B25: GGGAUAG (DNA:RNA)
RNA: B2 RNA with A26G, C27G, C29U
DNA 1: CAATCTGAATTCCGGTCTCCC
DNA 2: TGGTGGCTACGACGGGATT
B26: CGGAUUG (DNA:RNA)
RNA: B2 RNA with G25C, A26G, C27G, C29U, A30U
DNA 1: CAATCTGAATTCCGGTCTCCC
DNA 2: TGGTGGCTACGACGGGATT
B27: GUCGGGA (DNA:RNA)
RNA: B2 RNA with A26U, A28G, C29G, A30G, G31A
DNA 1: CAATCTGAATTCCGGTCTCCC
DNA 2: TGGTGGCTACGACGGGATT
B28: GAAUUUG (DNA:RNA)
RNA: B2 RNA with C27A, A28U, C29U, A30U
DNA 1: CAATCTGAATTCCGGTCTCCC
DNA 2: TGGTGGCTACGACGGGATT
B29: GGAUAGU (DNA:RNA)
RNA: B2 RNA with A26G, C27A, A28U, C29A, A30G, G31U
DNA 1: CAATCTGAATTCCGGTCTCCC
DNA 2: TGGTGGCTACGACGGGATT
B30: GUCGGAU (DNA:RNA)
RNA: B2 RNA with A26U, A28G, C29G, G31U
DNA 1: CAATCTGAATTCCGGTCTCCC
DNA 2: TGGTGGCTACGACGGGATT
B31: CACCGGA (DNA:RNA)
RNA: B2 RNA with G25C, A28C, C29G, A30G, G31A
DNA 1: CAATCTGAATTCCGGTCTCCC
DNA 2: TGGTGGCTACGACGGGATT
B32: GGAUUUG (DNA:RNA)
RNA: B2 RNA with A26G, C27A, A28U, C29U, A30U
DNA 1: CAATCTGAATTCCGGTCTCCC
DNA 2: TGGTGGCTACGACGGGATT
B33: GGGAUUG (DNA:RNA)
RNA: B2 RNA with A26G, C27G, C29U, A30U
DNA 1: CAATCTGAATTCCGGTCTCCC
DNA 2: TGGTGGCTACGACGGGATT
B34: GGGGGGA (DNA:RNA)
RNA: B2 RNA with A26G, C27G, A28G, C29G, A30G, G31A
DNA 1: CAATCTGAATTCCGGTCTCCC
DNA 2: TGGTGGCTACGACGGGATT
B35: GUCCGGA (DNA:RNA)
RNA: B2 RNA with A26U, A28C, C29G, A30G, G31A
DNA 1: CAATCTGAATTCCGGTCTCCC
DNA 2: TGGTGGCTACGACGGGATT

molecular target: T1, RBFOX1 RRM; assay: EMSA; HiTS-Eq, 1 nM pool, 10 min; buffer printed only for the single-RNA assays: 10 mM Tris pH 7.5, 150 mM NaCl, 3.4 mM EDTA, 0.001% NP-40, 30 C; details: tags: His6 N-terminal (pET28a); label: 5' 32P
Outline: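 A pool of RNA with 7 randomized nucleotides, 5′-radiolabelled and with DNA-annealed flanks, was equilibrated at 1 nM for 10 min in 50 µL with purified RbFox RRM, wild type or mutant, across increasing protein concentrations. Free RNA was separated by 8% native PAGE, excised, reverse-transcribed, barcoded by PCR and sequenced. Relative association constants were obtained from read-count changes of each RNA species versus the control reaction and normalised to the cognate motif.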

Binder | binding signal
B1 | 0.00975 KA relative to UGCAUGU
B2 | 0.00906 KA relative to UGCAUGU
B3 | 0.00663 KA relative to UGCAUGU
B4 | 0.00894 KA relative to UGCAUGU
B5 | 0.0108 KA relative to UGCAUGU
B6 | 0.0158 KA relative to UGCAUGU
B7 | 0.0143 KA relative to UGCAUGU
B8 | 0.00911 KA relative to UGCAUGU
B9 | 0.0377 KA relative to UGCAUGU
B10 | 0.0408 KA relative to UGCAUGU
B11 | 0.0227 KA relative to UGCAUGU
B12 | 0.02 KA relative to UGCAUGU
B13 | 0.0335 KA relative to UGCAUGU
B14 | 0.00866 KA relative to UGCAUGU
B15 | 0.0198 KA relative to UGCAUGU
B16 | 0.00767 KA relative to UGCAUGU
B17 | 0.0128 KA relative to UGCAUGU
B18 | 0.0245 KA relative to UGCAUGU

Binder | binding signal
B19 | 0.0153 KA relative to UGCAUGU
B20 | 0.0172 KA relative to UGCAUGU
B21 | 0.0106 KA relative to UGCAUGU
B22 | 0.0113 KA relative to UGCAUGU
B23 | 0.00841 KA relative to UGCAUGU
B24 | 0.0228 KA relative to UGCAUGU
B25 | 0.0337 KA relative to UGCAUGU
B26 | 0.0329 KA relative to UGCAUGU
B27 | 0.0117 KA relative to UGCAUGU
B28 | 0.0172 KA relative to UGCAUGU
B29 | 0.0169 KA relative to UGCAUGU
B30 | 0.00831 KA relative to UGCAUGU
B31 | 0.00389 KA relative to UGCAUGU
B32 | 0.034 KA relative to UGCAUGU
B33 | 0.0593 KA relative to UGCAUGU
B34 | 0.0226 KA relative to UGCAUGU
B35 | 0.00347 KA relative to UGCAUGU
